Tested on: SUM149
Test: percent difference in area under dose-response curve of relative cell number, RPMI vs HPLM; higher = drug relatively more effective in HPLM than RPMI (negative = less effective in HPLM)
Details: treatment time: 72 h; dose range: 10-point, 1 nM to 20 µM; media compared: RPMI vs HPLM

SMILES | percent difference in area under dose-response curve
N[C@H](C(=O)O)[C@@H]1CC(Cl)=NO1 [Acivicin] | 9.22%
CC(C)(C)c1cc(NC(=O)Nc2ccc(-c3cn4c(n3)sc3cc(OCCN5CCOCC5)ccc34)cc2)no1 [Quizartinib] | -0.334%
Cc1ccc(C)c(Oc2ccncc2C(=O)N2CCN(C3CC3)c3ccccc32)c1 | -4.99%
CC(C)NCCCn1c(Sc2cc3c(cc2I)OCO3)nc2c(N)ncnc21 | -28.4%
CN(CC(=O)N(Cc1ccc(C2CCCCC2)cc1)c1ccc(C(=O)O)cc1)S(=O)(=O)c1c(F)c(F)c(F)c(F)c1F | 3.06%
O=C(O)c1ccc2c(c1)nc(Nc1cccc(Cl)c1)c1ccncc12 | 0.753%
CCCCc1nc2cc(/C=C/C(=O)NO)ccc2n1CCN(CC)CC | 0.47%
C/C=C/C/C=C/CCC(=O)[C@H]1O[C@H]1C(N)=O [Cerulenin] | -9.61%
COc1cc(/C=C/C(=O)N2CCC=CC2=O)cc(OC)c1OC [Piperlongumine] | -18.1%
Nc1nccc(Oc2ccc(NC(=O)c3c[nH]cc(-c4ccc(F)cc4)c3=O)cc2F)c1Cl | -4.65%
COc1cc2c(cc1O)CC[C@@H]1[C@@H]2CC[C@]2(C)[C@@H](O)CC[C@@H]12 [2_Methoxyestradiol] | 6.52%
Cc1cccc(CC(=O)N2CCc3c2ccc(-c2cn(C)c4ncnc(N)c24)c3F)n1 | -5.2%
O=C(NCCCNc1nc(Nc2cccc(NC(=O)N3CCCC3)c2)ncc1I)c1cccs1 | -9.09%
FC(F)c1nc2ccccc2n1-c1nc(N2CCOCC2)nc(N2CCOCC2)n1 | 1.79%
O=c1[nH]cc(F)c(=O)[nH]1 [Adrucil] | 1.58%
Cc1nc(N)sc1-c1ccnc(Nc2ccc(N3CCOCC3)cc2)n1 | 11%
CNCc1ccc(-c2[nH]c3cc(F)cc4c3c2CCNC4=O)cc1 [Rucaparib] | -14.3%

SMILES | percent difference in area under dose-response curve
CN1CCN(c2nc(C3=C(c4c[nH]c5ccccc45)C(=O)NC3=O)c3ccccc3n2)CC1 [Sotrastaurin] | 9.13%
COc1cccc2c(NCc3ccccc3)nc(-n3c(N)nc4ccccc43)nc12 | -7.47%
Cc1ccc(F)c(NC(=O)Nc2ccc(-c3cccc4[nH]nc(N)c34)cc2)c1 [Linifanib] | 0.938%
CC(=O)O[C@]1(C(C)=O)CC[C@H]2[C@@H]3C[C@H](C)C4=CC(=O)CC[C@]4(C)[C@H]3CC[C@@]21C [Medroxyprogesterone_acetate] | 0.646%
CCOC(=O)[C@@H](N)CCC(=O)N[C@@H](CSCc1ccccc1)C(=O)N[C@@H](C(=O)OCC)c1ccccc1 [Telintra] | 2.03%
Cc1[nH]c(/C=C2\C(=O)Nc3ccc(S(=O)(=O)N(C)c4cccc(Cl)c4)cc32)c(C)c1C(=O)N1CCN(C)CC1 | -9.77%
CN(C)CCOc1ccc(/C(=C(/CCCl)c2ccccc2)c2ccccc2)cc1 [Toremifene_Citrate] | 2.31%
O=C(Nc1cccc(C(F)(F)F)c1)Nc1cc(S(=O)(=O)NC2CC2)ccc1-c1ccsc1 | -8.01%
CC[n+]1c(-c2ccccc2)c2cc(N)ccc2c2ccc(N)cc21 [Ethidium_Bromide] | -18.5%
Cc1c(C(=O)Nc2ccc(N3C[C@@H](C)O[C@@H](C)C3)nc2)cccc1-c1ccc(OC(F)(F)F)cc1 | -7%
Nc1nc(F)nc2c1ncn2[C@@H]1O[C@H](COP(=O)(O)O)[C@@H](O)[C@@H]1O [Fludarabine_Phosphate] | -16.9%
CCC(C)SSc1ncc[nH]1 (centres undefined) | 3.05%
COc1cc(O)c(CC=C(C)C)c(O)c1C(=O)/C=C/c1ccc(O)cc1 [Xanthohumol] | -9.86%
Cc1cc(Nc2cc(N3CCN(C)CC3)nc(/C=C/c3ccccc3)n2)n[nH]1 | -2.84%
CCC[C@H](NC(=O)/C(C#N)=C/c1cccc(Br)n1)c1ccccc1 | 5.71%
Cc1cccc(-c2[nH]c(C(C)(C)C)nc2-c2ccc3nccnc3c2)n1 | -7.49%
CCC(C)(C)C(=O)O[C@H]1C[C@@H](C)C=C2C=C[C@H](C)[C@H](CC[C@@H]3C[C@@H](O)CC(=O)O3)[C@H]21 [Simvastatin] | -12.1%
